Screens: PubChem, National Center for Advancing Translational Sciences (NCATS)
Rows were chosen to be rich in hits. Some 19% of all compounds tested hit in one or more screens of this group.
TDP1 cell noCPT = qHTS for Inhibitors of human tyrosyl-DNA phosphodiesterase 1 (TDP1): qHTS in cells in absence of CPT; DT40 Tdp1-/- hTDP1 cells, no CPT, ATP luminescence, 48 h; Potency, µM (top dose mostly 46.2 µM), hits mostly inhibitors; hit rate 15% among 420,000; further: nearly all actives have a fitted effect of over 55% in size
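Cells were dispensed at 400 per well, compounds added by pin tool, plates incubated ≥48 hr at 37 °C, then CellTiter-Glo added for 30 min at room temperature before luminescence reading. Line: DT40 Tdp1-/- complemented with hTDP1; camptothecin omitted.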
Giardia kill = kills Giardia lamblia; AID 540267; activity change, % at 7.66 µM, hits read low; hit rate 0.15% among 340,000; Giardia lamblia trophozoite viability; in the data active means activity change below about -80%; inconclusive means between about -30% and that limit;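 further: parasites exposed to compound for two days anaerobically before the ATP read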
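Giardia lamblia trophozoites (100 cells/well) were incubated with compounds for 48 h at 37 deg C under anaerobic conditions. Viability was read as ATP content by one-step luminescence after 15-30 min at room temperature.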
TDP1 cell CPT = DT40-hTDP1 cell growth loss with CPT. chicken DT40 Tdp1-/-;hTDP1 cells + 20 nM CPT, ATP luminescence, 48 h. Potency, µM (highest dose often 46.2 µM), usual class: inhibitors. AID 686979. hit rate 12% among 420,000; further: nearly all actives have a fitted effect of over 55% in size
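Chicken DT40 Tdp1-/- cells stably complemented with human TDP1 were seeded at 400 cells/well in medium containing 20 nM camptothecin, exposed to pin-transferred compounds, and grown at 37 °C for at least 48 hr. Viability was read as ATP luminescence.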
IL-1B inflam inh = inhibitors of inflammasome signaling (IL-1 beta secretion). hit rate 4.7% among 360,000. THP-1 LPS/ATP IL-1B secretion, AlphaLISA, 16 h; hits give low values. AID 743279. activity change, % at 57.5 µM; in the data active means activity change below about -50%; inconclusive means mostly about -30% to -49%
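THP-1 cells pretreated 1 hr with compounds (up to 57.5 uM final), then stimulated with LPS (250 ng/mL final) plus ATP (1.25 mM final); secreted IL-1B measured by AlphaLISA after 16 hr, decreased signal indicating inhibition.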
ELG1 DNA repair = blocks ELG1-dependent DNA repair in HEK293T cells; HEK293T ELG1-luciferase reporter, luminescence, 16 h; DNA damage induced by 5-fluorouridine; Potency, µM (doses to about 46.1 µM), most hits filed as inhibitors; hit rate 2.3% among 330,000; AID 504467; further: nearly all actives have a fitted effect of over 55% in size
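Quantitative HTS, concentration-response format. 2,000 cells/well co-treated with 5-fluorouridine and compound, 16 hr in 5% CO2 at 37 °C; ONE-Glo luminescence read after 30 min.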
TDP1 block = blocks human tyrosyl-DNA phosphodiesterase 1; Q9NUW8; recombinant TDP1, AlphaScreen DNA substrate cleavage; Potency, µM (titrated, usually from 130 µM), usual class: inhibitors; hit rate 0.28% among 350,000; AID 485290; further: nearly all actives have a fitted effect of over 40% in size
Target sequence (Q9NUW8 whole entry, looked up): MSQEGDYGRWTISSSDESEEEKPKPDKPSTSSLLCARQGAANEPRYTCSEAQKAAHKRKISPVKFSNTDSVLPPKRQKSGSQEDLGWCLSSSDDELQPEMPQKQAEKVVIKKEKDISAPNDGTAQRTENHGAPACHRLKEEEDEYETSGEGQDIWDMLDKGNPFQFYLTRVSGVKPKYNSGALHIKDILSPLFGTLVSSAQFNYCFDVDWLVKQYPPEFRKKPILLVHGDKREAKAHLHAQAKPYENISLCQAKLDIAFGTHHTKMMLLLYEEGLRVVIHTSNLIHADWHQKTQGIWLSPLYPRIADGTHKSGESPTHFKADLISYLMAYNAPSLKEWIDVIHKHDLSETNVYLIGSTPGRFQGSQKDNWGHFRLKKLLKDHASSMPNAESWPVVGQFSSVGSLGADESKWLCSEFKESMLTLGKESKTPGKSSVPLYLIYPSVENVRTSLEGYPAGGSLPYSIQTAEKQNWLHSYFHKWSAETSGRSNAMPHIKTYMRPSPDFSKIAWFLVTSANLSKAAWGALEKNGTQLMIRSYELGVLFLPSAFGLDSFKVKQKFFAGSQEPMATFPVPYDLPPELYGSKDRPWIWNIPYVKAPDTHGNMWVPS
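Enzyme-compound mixtures sat 15 min at room temperature, followed by a 5 min reaction with 15 nM final substrate and 10 min with AlphaScreen beads. Recombinant human Tdp1 was used at 1 nM final.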
A number is an active result; . = inactive; ? = inconclusive; / = no result given; [ ] = dose if it differs, or a comment. Unless noted, the call rests on the fitted dose curve; in most records, active means well fitted curve in the direction sought with a large enough effect; inconclusive means small, poorly fitted or top-dose-only effect, or another doubt; inactive means no such curve, though single readings can be large; an effect the other way counts as inactive or inconclusive.

SMILES | TDP1 cell noCPT | Giardia kill | TDP1 cell CPT | IL-1B inflam inh | ELG1 DNA repair | TDP1 block
c1ccc(CNc2nc(NCc3ccccc3)c3ccccc3n2)cc1 | 5.17µM | . | 5.8µM | -99.9 | . | .
Cc1ccc(-n2cc(CN3CCN(c4ccccn4)CC3)c(-c3ccc(F)cc3)n2)cc1 | 16µM | . | . | ? | . | .
COc1cc(/C=N/O)ccc1OCc1ccc(Cl)cc1 | / | / | / | / | ? | .
CCS(=O)(=O)N1Cc2ccccc2CC1C(=O)Nc1nc2ccccc2s1 (stereo unspecified) | 16µM | . | ? | . | ? | .
COc1cccc(COCCN2CCN(S(=O)(=O)c3ccccc3)CCC2=O)c1 | / | . | / | / | / | .
Clc1cc(Br)ccc1OCCCNCc1ccccc1 | ? | . | 21µM | -101 | . | .
COc1ccc2nc3sc(C(=O)NCCN4CCc5ccccc5C4)cc3cc2c1 | 16µM | . | 21µM | . | . | .
O=C(Nc1ccccc1)N1CCC(c2ccccc2)C1 (stereo unspecified) | . | . | . | . | ? | .
CC[C@@H](c1ccccc1)n1c(=O)n2n(c1=O)[C@H]1[C@H](O)[C@H]3O[C@@H]3/C(=N/OCC(C)C)[C@@H]1CC2 | / | / | / | / | / | .[21 µM]
COc1cc2c(cc1NC(=O)COC(=O)C(CCSC)NC(=O)c1ccccc1Cl)oc1ccccc12 (stereo unspecified) | ? | . | ? | . | ? | .
CCN(CC)S(=O)(=O)c1ccc(C)c(NC(=O)COc2ccc3c(C)cc(=O)oc3c2)c1 | ? | . | ? | . | ? | .
COC(=O)c1sccc1NC(=S)N1CCN(c2ccccc2F)CC1 | . | . | . | . | ? | .
O=C(Nc1ccc(OCC(=O)N2CCOCC2)cc1)c1cncc(Br)c1 | ? | . | ? | . | 9.2µM | .
Cc1nc2ccccn2c1C(=O)N/N=C/c1ccccc1 | . | . | . | . | . | /
Cc1nnn(-c2nonc2N)c1C(=O)N/N=C/c1ccccc1O | 4.6µM | . | 4.1µM | . | ? | .
COc1cc(S(=O)(=O)NCc2ccncc2)ccc1Br | 9.2µM | . | 8.2µM | . | ? | .
CCCOc1ccc(CNC(=O)C2CCN(C(=O)c3sccc3-n3cccc3)CC2)cc1 | ? | / | ? | / | / | .
CCOC(=O)C1CCN(c2cc3c(cc2NC(=O)c2ccccc2)n(C)c(=O)n3C)CC1 | 8.2µM | . | 21µM | . | ? | .
COc1cccc(-c2nnc(-c3ccc(C(F)(F)F)cc3)o2)c1OC | 20.6µM | . | ? | ? | ? | .
CCSc1nc2c(c(=O)[nH]1)C(c1ccccn1)C1=C(CC(C)(C)CC1=O)N2 (stereo unspecified) | . | . | . | . | . | .
C[C@H](c1ccccc1)N1C[C@@H](COCc2ccccc2)Oc2cc(N3CC[C@H](O)C3)ccc2S1(=O)=O | 16µM | / | ? | . | / | /
CN(CCO)C(=O)c1cn(C2CCCN(Cc3cccc4ccccc34)C2)nn1 (stereo unspecified) | . | / | . | / | / | /
C/C(CCN1CCc2nc(-c3ccccc3)c(-c3ccccc3)cc2C1)=N\OC[C@@H](O)COCc1ccco1 | / | / | / | / | / | .[21 µM]
O=C(CSc1ccccc1)NCc1ccc2c(c1)CCN2C(=O)c1ccc(F)cc1 | . | / | . | / | / | .
CCOc1cc2[nH]c(=O)n(CCC(=O)N3CCN(c4ccccc4)CC3)c(=O)c2cc1OCC | . | / | . | / | / | .
SMILES | TDP1 cell noCPT | Giardia kill | TDP1 cell CPT | IL-1B inflam inh | ELG1 DNA repair | TDP1 block
COc1cc(NC(=O)CCCNC(=O)Cn2cnc3sc(C)c(C)c3c2=O)cc(OC)c1OC | . | . | . | . | ? | .
O=C(c1c(F)cccc1F)N1CCCC(c2nc(-c3cccs3)no2)C1 (stereo unspecified) | ? | . | ? | . | ? | .
CCN(Cc1ccncc1)C(=O)c1cc(COc2c(C)cccc2C)on1 | ? | . | 12µM | ? | . | .
COc1ccccc1NC(=O)C(C)OC(=O)C1COc2ccccc2O1 (stereo unspecified) | . | . | . | . | . | .
O=C(Nc1ccc(Br)cn1)C1CCCN1S(=O)(=O)c1ccccc1 (stereo unspecified) | ? | . | ? | . | . | .
O=C(Nc1ccccc1C(=O)OCc1cc(=O)n2c3c(sc2n1)CCCC3)c1ccc(F)cc1 | ? | / | . | / | / | .
COc1ccc(CNC(=O)C(C)n2ccc3cc(S(=O)(=O)N4CCCC4)ccc32)cc1OC (stereo unspecified) | 0.58µM | / | 0.29µM | / | / | .
COCCNc1nc(-c2cccc(OC)c2)nc2ccccc12 | 6.51µM | / | 18.4µM | / | / | .
COc1ccc(S(=O)(=O)Nc2c(C)nn(C)c2C)cc1Br | ? | . | . | . | . | .
CC(O)Cn1c(N2CCCC2)nc2c1c(=O)[nH]c(=O)n2C (stereo unspecified) | . | . | . | . | . | /
O=C(Cc1csc(NC(=O)Nc2cccc(Cl)c2)n1)NCc1ccccn1 | 2.59µM | . | 2.06µM | . | . | .
Cc1ccc2occ(CC(=O)N(Cc3ccccc3Cl)C3CCS(=O)(=O)C3)c2c1 (stereo unspecified) | 23µM | / | ? | / | / | .
COc1ccccc1OCC(=O)NCC1(N2CCOCC2)CCCCC1 | . | / | ? | / | / | .
CCCCN(CC)C(=O)c1cc2c(=O)n3cccc(C)c3nc2n1C | 16µM | / | ? | / | / | .
CCc1ccc(CN(Cc2ccco2)C(=O)c2cc(-c3ccc(Cl)cc3)on2)cc1 | 14.6µM | / | ? | / | / | .
CCN(CC)S(=O)(=O)c1ccc(N2CCCC2)c(NC(=O)c2ccc(OC)cc2OC)c1 | 16µM | . | 18µM | ? | ? | .
O=[N+]([O-])c1cccc2c(S(=O)(=O)N3CCCCC3)cccc12 | ? | . | . | . | . | .
COc1cccc([C@@H]2Oc3ccc(Br)cc3C(=O)[C@H]2OC(=O)NS(=O)(=O)c2ccc(F)cc2)c1 | / | / | / | / | / | .
Nc1nc(Nc2cccc(Cl)c2)sc1C(=O)c1ccc(F)cc1 | 23µM | / | 18µM | / | / | .
O=C(COc1ccccc1Cl)Nc1ccc(N2CCCC2)cc1 | . | . | . | . | ? | .
O=c1[nH]cc([N+](=O)[O-])cc1Br | ? | . | 21µM | . | . | .
COc1cc(/C=N/Nc2cccc3cccnc23)cc(OC)c1O | 16µM | . | ? | ? | ? | .
